# According to PubChem BioAssay AID1851 (National Center for Advancing Translational Sciences (NCATS), 2009):
# The whole screen tested about 16,000 compounds, of which about 2,600 (16%) were called active. Inconclusive results (about 20%) are left out. Only a sample is shown. Unmarked numbers belong to inactive results. Calls follow the shape of the dose curve; as a rule, active = well fitted curve in the direction sought with a large enough effect; inconclusive = small, poorly fitted or top-dose-only effect, or effect the other way; inactive = no such curve, though single readings can be large or run the other way.
# Target: Cytochrome P450 2D6 (Homo sapiens) (UniProt P10635)
# Test: Cytochrome panel assay with activity outcomes
# Details: recombinant CYP, pro-luciferin dealkylation, luminescence, p450-cyp2d6; series mostly up to 57.1 µM
# % is scaled to controls: 0 for no effect and ±100 for the full control effect.
# Cytochrome P450 2D6 (Homo sapiens), sequence (P10635 whole entry, looked up): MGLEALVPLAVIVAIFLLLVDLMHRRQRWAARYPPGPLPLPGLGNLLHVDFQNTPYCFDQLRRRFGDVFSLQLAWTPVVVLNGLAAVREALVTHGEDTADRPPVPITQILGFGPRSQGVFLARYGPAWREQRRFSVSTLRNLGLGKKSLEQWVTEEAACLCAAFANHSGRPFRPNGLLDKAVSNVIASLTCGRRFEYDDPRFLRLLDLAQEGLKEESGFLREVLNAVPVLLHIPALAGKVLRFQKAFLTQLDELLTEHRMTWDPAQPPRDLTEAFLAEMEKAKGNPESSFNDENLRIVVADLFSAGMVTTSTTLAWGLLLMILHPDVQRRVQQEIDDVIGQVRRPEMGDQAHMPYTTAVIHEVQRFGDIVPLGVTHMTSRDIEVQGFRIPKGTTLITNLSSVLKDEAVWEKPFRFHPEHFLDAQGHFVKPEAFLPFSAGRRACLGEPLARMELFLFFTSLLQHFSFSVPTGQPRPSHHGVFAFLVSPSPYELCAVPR
SMILES,"activity, negative = inhibition",AC50
CCn1ccnc1C[C@@H]1COc2ccccc2O1,,1580 nM (active)
Cc1cc(C2C(C#N)=C(N)Oc3n[nH]c(C)c32)c(C)s1 (stereo not drawn),,inactive
Cn1c(=O)c(-c2ccc(Cl)cc2)nc2cnc(OCc3ccccc3)nc21,,inactive
O=S(=O)(O)c1ccc2c(N=Nc3cccc4ccccc34)c(O)c(S(=O)(=O)O)cc2c1,5.03% [at 11.4 µM],
COc1ccc(C2CC(C(F)(F)F)n3nc(C(=O)N(C)Cc4cn(C)nc4C)c(Cl)c3N2)cc1 (stereo not drawn),,inactive
CC[N+](C)(CC)CCN1C(=O)c2ccccc2S1(=O)=O,-3.94% [at 11.4 µM],
CC(C)(C)[Si](C)(C)c1c2c(nc3ccc(OCc4ccccc4)cc13)-c1cccc(=O)n1C2,,inactive
CCN1CCN(C(=O)N[C@H](C(=O)N[C@@H]2C(=O)N3[C@@H]2SC(C)(C)[C@@H]3C(=O)O)c2ccccc2)C(=O)C1=O,-0.322% [at 25.6 µM],
CC(=O)O[C@@H](C)C[N+](C)(C)C,,inactive
Cc1cc(SCC(=O)c2cccs2)nc2c(C)cccc12,,inactive
O=C(Nc1cccnc1)c1ccc2snnc2c1,,15800 nM (active)
Cc1ccc2c(c1)N(CCC(=O)NCCN1CCOCC1)C(=O)CO2,,inactive
COc1ccc(-n2c(C)cc(C=O)c2C)cc1Cl,,inactive
COc1ccc(/C(O)=C2/C(=O)C(=O)N(Cc3cccnc3)C2c2ccco2)cc1OC (stereo not drawn),,inactive
O=S(=O)(c1ccccc1)c1cnn2c(C(F)(F)F)cc(-c3ccc(F)cc3)nc12,,inactive
CCN(CC)Cc1c(O)c(Cl)cc2c3c(c(=O)oc12)CCCC3,,2510 nM (active)
COc1ccc2c(CC(=O)NCC3CCC(C(=O)O)CC3)cc(=O)oc2c1 (stereo not drawn),,6310 nM (active)
C[C@]1(OC(=O)/C=C\c2ccccc2)C[C@@H](O)[C@@]2(O)C=CO[C@@H](O[C@H]3O[C@@H](CO)[C@@H](O)[C@@H](O)[C@@H]3O)[C@H]21,,inactive
O=C(CN(Cc1ccco1)C(=O)c1cccc(Cl)c1)Nc1c(Cl)cc(Cl)cc1Cl,,7080 nM (active)
CCOC(=O)N/N=C1/C[C@@H](O)[C@@H](O)[C@@H]2[C@@H]3C(=O)N(c4cccc(Oc5ccccc5)c4)C(=O)[C@H]3CC[C@H]12,2.57% [at 11.4 µM],

SMILES,"activity, negative = inhibition",AC50
COc1cccc(-c2[nH]nc3c2C(c2ccsc2)C(C#N)=C(N)O3)c1 (stereo not drawn),,inactive
O=c1nc2ccccc2c2n1CC(CN1CCN(c3cccc(Cl)c3)CC1)N2 (stereo not drawn),,inactive
O=C(COc1ccccc1)Nc1ccc(-c2nnc(-c3ccco3)o2)cc1,,inactive
C(=N\n1cnnc1)/c1cccn1-c1ccccc1,,inactive
Nc1nc(N)c2[nH]cnc2n1 (tested in a mixture with another compound),-4.07% [at 11.4 µM],
O=C1Cc2c([nH]c3ccc(Br)cc23)-c2ccccc2N1,,398 nM (active)
Cc1sc2nc(SCc3nc(-c4cccs4)no3)n(-c3ccccc3)c(=O)c2c1C,,inactive
NC(=S)NCCC[C@@H](N)C(=O)O,,inactive
CCN(C(=O)COc1cc(=O)n(C)c2ccccc12)c1cccc(Cl)c1,,inactive
CCn1c(SCc2ccc(C#N)cc2)nnc1-c1ccc(S(=O)(=O)N2CCCCC2)cc1,,inactive
CO[C@H]1OC[C@@]2(C)[C@@H]3C4=C(CN2C(=O)OC(C)(C)C)[C@H](C)[C@H](CO)[C@H](CO)[C@H]4CC[C@H]13,,inactive
C[C@@H]1CCCN(CP(=O)(c2ccccc2)c2ccccc2)C1,6.3% [at 11.4 µM],
CC(C)c1cc(C(F)(F)F)nc(NNc2nc(C(C)C)cc(C(F)(F)F)n2)n1,,126 nM (active)
CS[C@]12C(=O)C[C@]3(C)[C@@H](CC[C@@]3(O)C(=O)CO)[C@@H]1CCC1=CC(=O)CC[C@]12C,0.401% [at 11.4 µM],
CCOc1ccccc1-n1nnnc1SCC(=O)Nc1cc(C)on1,,inactive
CO[C@H]1COC(=O)[C@H](C)NC(=O)C/C=C\[C@@H](C)[C@H](OC)COC(=O)[C@@H](OCc2ccccc2)/C=C\[C@@H]1C,3.57% [at 11.4 µM],
Cc1ccc(Sc2ccc(NC(=O)c3ccc(S(C)(=O)=O)cc3Cl)cc2)cc1,,inactive
COc1ccc(OC)c2[nH]c(=O)c(CCNC(=O)C3CCCCC3)cc12,,inactive
C[C@@H]1CCCC(CC(=O)O)(CC(=O)O)C1,0.077% [at 11.4 µM],
CN(C)Cc1cc(Cl)c(O)c(CN(C)C)c1,-14% [at 11.4 µM],

SMILES,"activity, negative = inhibition",AC50
CN(NC(=O)NN)c1ncc(C(F)(F)F)cc1Cl,,inactive
CC(=O)N(NC(=O)c1ccccc1Cl)C1CC(=O)N(c2ccc(C)cc2)C1=O (stereo not drawn),,inactive
CCOc1ccc(C(=O)Nc2cccc(-c3cc4ccccc4oc3=O)c2)cc1[N+](=O)[O-],,inactive
CO[C@@H]1/C=C\CC(=O)N[C@@H](C)C(=O)OC[C@@H](OC)[C@H](C)/C=C\CC(=O)OC[C@H]1C,10.8% [at 11.4 µM],
CC(C)C(NS(=O)(=O)c1cccc2nsnc12)C(=O)N1CCc2ccccc2C1 (stereo not drawn),,inactive
CN(C)Cc1ccccc1-c1nccc(NC2CC2)n1,,631 nM (active)
CC(C)(C)C(=O)NNC(=O)CCCOc1ccc(Cl)cc1Cl,,inactive
CC1=C(C(N)=O)C(c2ccccc2)n2nc(-c3ccncc3)nc2N1 (stereo not drawn),,inactive
COCC(=O)N1CCC2(CCCN(C(=O)Nc3cccc(F)c3)C2)CC1,,inactive
CN1CCN(c2nc(-c3cccnc3)nc3ccccc23)CC1,,10000 nM (active)
Cc1ccccc1N(C(=O)Cc1cccs1)C(C(=O)NCC1CCCO1)c1cccnc1 (stereo not drawn),,inactive
CCn1ncc(/C=C/C(=O)NCc2cn(C)nc2C)c1C,,inactive
CO[C@H]1C[C@@H]2C[C@H](O)C[C@@H](CC(=O)O[C@@H](/C=C\CC(C)C)C[C@@H]3CC[C@H](C)[C@@H](C1)O3)O2,-2.62% [at 11.4 µM],
O=C(O)c1ccc(C(=O)Nc2cccc3ccccc23)c(C(=O)O)c1,10.4% [at 11.4 µM],
Cc1cc(C)n(-c2cc(N3CCN(C(=O)c4ccc(C(C)(C)C)cc4)CC3)ccc2[N+](=O)[O-])n1,,inactive
C[C@@H](C(=O)Nc1ccc2ccccc2c1)[C@H]1C[C@]1(C)[C@H](NC(=O)Oc1ccc(F)cc1)c1ccccc1,,2510 nM (active)
CCC(=O)NCCNC(=O)c1c(SC)nsc1SC,,inactive
CC(C)CC(C(=O)NCC1CCCO1)N(C(=O)Cn1nnc(-c2ccc(F)cc2)n1)c1cccc(C(F)(F)F)c1 (stereo not drawn),,12600 nM (active)
